# Screening results from PubChem.
# D2 antag: HTS Assay for Allosteric Antagonists of the Human D2 Dopamine Receptor: Primary Screen for Antagonists. inhibition, % at 10 µM. 340,000 compounds, 2% hits. HEK293 TREx D2 cells, calcium flux, dopamine EC80. D(2) dopamine receptor (Homo sapiens), P14416; in the data active means inhibition above about 30%; inactive means below that, where a call was filed; further: 0% is about no effect
# Target sequence (P14416 whole entry, looked up): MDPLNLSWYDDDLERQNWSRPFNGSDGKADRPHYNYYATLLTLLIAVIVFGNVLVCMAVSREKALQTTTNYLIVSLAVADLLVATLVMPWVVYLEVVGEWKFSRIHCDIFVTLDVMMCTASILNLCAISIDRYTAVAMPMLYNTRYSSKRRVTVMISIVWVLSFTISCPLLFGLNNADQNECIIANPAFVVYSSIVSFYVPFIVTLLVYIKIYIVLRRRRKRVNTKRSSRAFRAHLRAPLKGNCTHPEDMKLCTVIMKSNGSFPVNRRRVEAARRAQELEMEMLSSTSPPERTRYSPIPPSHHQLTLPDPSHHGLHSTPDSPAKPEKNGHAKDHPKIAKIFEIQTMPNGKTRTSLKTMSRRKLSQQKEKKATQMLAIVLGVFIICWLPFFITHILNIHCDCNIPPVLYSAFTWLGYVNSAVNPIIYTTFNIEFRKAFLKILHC
#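 Tetracycline-induced HEK293 TREx cells expressing D2 receptor forced-coupled to calcium signalling, loaded with no-wash calcium dye. Compounds added and calcium flux read 180 s, then dopamine added at EC80 and read a further 180 s.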
# D2 ag-1: Beta-Arrestin HTS for Positive Allosteric Modulators of the Human D2 Dopamine Receptor: Agonists; DiscoveRx PathHunter D2 beta-arrestin, luminescence, 90 min; 100% = 57 uM dopamine signal; activation, % (concentration not given with the values); 360,000 compounds, 0.084% hits; in the data active means activation above about 40%; inconclusive means between about 15% and that limit
#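 Agonist mode: compounds alone added to overnight-plated D2 PathHunter cells for 90 min at 37 C, with 57 uM final dopamine (EC100) defining full response. Beta-arrestin recruitment detected by chemiluminescent reagent, read after 1 h at ambient temperature.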
# D2 ag-2: HTS Assay for Allosteric Agonists of the Human D2 Dopamine Receptor: Primary Screen for Agonists. 340,000 compounds, 0.53% hits. HEK293 T-REx D2 cells, calcium flux agonist mode. AID 485358, 2010. activation, % at 2 µM. D(2) dopamine receptor (Homo sapiens), P14416;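 active means activation over 3 SD above normal in the single-dose calcium agonist read, cut at about 30% in these data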; further: 0% is about no effect
#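 Agonism scored from kinetic calcium signal (1 read/sec, 180 s) following compound pin transfer, after a 10 s baseline. Cells: HEK293 Trex line expressing inducible D2 receptor coupled to calcium, dye-loaded after overnight culture at 30 C.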
# D2 PAM-1: HTS Assay for Positive Allosteric Modulators of the Human D2 Dopamine Receptor: Primary Screen for Potentiators; D(2) dopamine receptor (Homo sapiens), P14416; HEK293 T-REx D2, calcium flux, EC20 dopamine potentiation; potentiation, % at 10 µM; 340,000 compounds, 0.34% hits;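 active means potentiation over 3 SD above the plate norm, cut at about 30% in these data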; further: 0% is about no effect
#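 Tetracycline-induced Hek293 Trex D2 cells, force-coupled to calcium, loaded with no-wash calcium dye. Compound added with 180 s kinetic read for agonism, then EC20 dopamine and a further 180 s read for potentiation.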
# D2 PAM-2: Beta-Arrestin HTS for Positive Allosteric Modulators of the Human D2 Dopamine Receptor: Potentiators; DiscoveRx D2 beta-arrestin cells, luminescence, 90 min; 100% = 57 uM dopamine signal; potentiation, % (no concentration beside the values); 360,000 compounds, 0.23% hits; in the data active means potentiation above about 50%; inconclusive means mostly about 30% to 49%
#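 PathHunter D2 cells, attached overnight at 37 deg C, received compound in DMSO plus dopamine at EC20 (50 nM final) for 90 min at 37 deg C. Beta-arrestin recruitment was read as luminescence after 1 h with detection reagent at ambient temperature.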
# An asterisk follows results filed as active; ? = inconclusive; · = not tested or not shown. Rows were chosen to be rich in hits. Some 2.4% of all compounds tested hit in one or more screens of this group.
SMILES,D2 antag,D2 ag-1,D2 ag-2,D2 PAM-1,D2 PAM-2
CCOc1ccc(C2CC(=O)Nc3c2c(=O)nc(SCc2ccccc2C)n3C)cc1OC (stereo not given),·,·,2.5,-9.1,·
COc1cc(C=O)cc(Br)c1OCC(N)=O,34.2*,-5.9,-0.7,1.5,-8.9
CN(C1=NC(=O)C(CC(=O)Nc2ccc(Br)cc2)S1)c1ccc(O)cc1 (stereo not given),40.4*,-0.2,0.4,-23.5,-23.7
CC(NC(=O)[C@H](C)NC(=O)c1ccco1)c1ccc(S(N)(=O)=O)cc1 (stereo not given in full),14.2,-5.1,1.3,-10.4,-2.7
Cc1ccc(OCC(=O)c2c(N)n(C)c(=O)n(C)c2=O)c([N+](=O)[O-])n1,32.9*,-2.4,0.5,-2.0,-1.8
Cc1csc2ncnc(NC3CCN(Cc4ccccc4)CC3)c12,78.6*,-1.4,-2.6,-21.1,-2.0
COc1ccccc1N1CCN(Cc2ccc(-c3ccccc3[N+](=O)[O-])o2)CC1,85.6*,-0.7,-1.0,-25.0,-77.2
N#CCCCSc1ncccc1-c1nc2ccccc2[nH]1,-5.6,-0.1,0.3,4.4,1.0
CC(=O)NC1CC2CCC(C1)N2Cc1ccc(C)cc1 (stereo not given),50.9*,1.6,0.7,-19.5,-40.7
CCN(CC)c1ccc(C(=O)N2CCc3c([nH]c4ccccc34)C2c2ccc(F)cc2)cc1 (stereo not given),·,·,-0.1,-12.4,·
O=C(Nc1ccc(N2CCOCC2)cc1)c1ccc(Br)o1,71.2*,1.0,0.4,5.0,-2.2
CC1CC(C)CN(CCCNC(=O)CN2C(=O)CSc3ccc(S(=O)(=O)N4CCCCC4)cc32)C1 (stereo not given),51.8*,-4.3,0.3,-3.4,-37.7
CCCCn1c(-c2ccc(OC(F)F)cc2)nc2c1c(=O)[nH]c(=O)n2CC(C)C,-2.4,2.7,-2.2,32.7*,-0.3
COc1ccc(OCC(=O)Nc2ccc3c(c2)nc(CN2CCCC2)n3C)cc1,45.4*,-0.9,0.3,-35.9,-34.0
CC1CC(=O)Nc2ccccc2N1C(=O)COc1cc(Cl)ccc1Cl (stereo not given),30.4*,1.8,-0.1,-4.3,-4.4
Oc1ccccc1N1CCN(C(=S)Nc2ccc(SC(F)F)cc2)CC1,-9.6,7.9,2.7,7.3,22.9
Cc1ccccc1OCC(O)CN1CCCCC1 (stereo not given),4.9,-2.4,-0.5,1.6,-17.1
CC(=O)Nc1ccc(NC(=O)CSc2ccccn2)cc1,0.6,-1.1,-0.9,5.3,-10.3
Cn1c(SCC(=O)N2CCN(c3ccccc3)CC2)nnc1-c1ccco1,2.3,-3.4,1.3,-9.1,-10.3
CCOc1ccc(/C(O)=C2\C(=O)C(=O)N(CCN(C)C)C2c2cccc(OC)c2OC)cc1Cl (stereo not given),-5.6,-2.3,0.7,-3.6,-34.9
COc1cccc(NC(=O)CSc2cc(C)[nH]c(=O)n2)c1,·,·,0.7,15.1,·
c1ccc2c(c1)Nc1cc3ccccc3cc1O2,·,?,·,·,90.6*
CN(C(=O)COC(=O)c1cc(F)c(F)cc1Cl)c1ccccc1,31.6*,3.4,-0.9,-0.9,-4.9
CC(C)(C)NC(=O)C(c1ccncc1)N(Cc1cccs1)C(=O)c1csnn1 (stereo not given),-3.1,-1.0,1.1,-6.3,-3.6
CC(C)c1ccc(OCC(=O)Nc2ccc(S(=O)(=O)Nc3ncccn3)cc2)cc1,·,·,-1.8,5.0,·
SMILES,D2 antag,D2 ag-1,D2 ag-2,D2 PAM-1,D2 PAM-2
COc1ccc(CCNC(=O)c2ccc3c(c2)N(Cc2cc(C)ccc2C)C(=O)c2ccccc2S3=O)cc1OC (stereo not given),·,·,0.3,·,·
COC(=O)C1=CN(Cc2ccc(OC)cc2)C=C(C(=O)OC)C1c1cc(OC)c(OC)c(OC)c1,-29.6,6.4,0.3,-2.8,-3.9
OC(COc1cccc2ccccc12)CN1CCN(c2ccccc2Cl)CC1 (stereo not given),39.1*,-12.6,7.9,-17.9,-43.5
CN(C(=O)c1cccc(NC(=O)Cc2cccc(NC(=O)C3CCCN(C(=O)CCc4ccccc4)C3)c2)c1)C1CCC1 (stereo not given),·,1.8,·,·,5.1
COc1ccc(C(C)(C)C)cc1NC(=O)CCCn1c(=O)oc2ccccc21,50.8*,-3.1,-2.0,-28.4,-22.0
Cc1cc(NC(=O)CSc2nnc(-c3cccnc3)n2Cc2ccccc2)no1,-30.7,-2.2,-0.2,-4.9,-33.1
CC(NC(=O)/C(C#N)=C/c1ccc(N2CCOCC2)cc1)c1ccccc1 (stereo not given),2.5,-3.5,4.6,32.2*,-6.2
Cc1cc(OCc2nn[nH]n2)c2c(-c3ccccc3)cc(=O)oc2c1,51.1*,-2.7,-0.6,4.0,-0.9
COc1ccc(-c2nc3ccccc3n3c(-c4ccccc4)c4c(=O)n(C)c(=O)n(C)c4c23)cc1OC,·,·,-0.1,-9.5,·
OCc1cnc(SCc2cccc(F)c2)n1Cc1ccc(F)cc1,·,·,-0.6,-6.6,·
CC(C)NC(=O)COc1coc(CN2CCN(C(=O)c3ccco3)CC2)cc1=O,49.7*,-3.6,-0.1,7.1,-22.4
CCn1cc(C(=O)O)c(=O)c2cc(F)c(N3CCN(C(=S)NC(=O)c4ccccc4Br)CC3)cc21,5.8,-2.0,-2.0,30.7*,-10.1
CCc1cc2c(cc3c(=O)n(CC(=O)NC4CCC(C)CC4)nc(CC)n32)s1 (stereo not given),·,·,-0.7,5.0,·
Cc1ccc(S(=O)(=O)/N=C2\C=C(NS(=O)(=O)c3ccccc3)C(=O)c3ccccc32)cc1,·,-2.8,·,·,1.4
COc1ccc(C(CNC(=O)c2ccc(C)c(S(=O)(=O)Nc3ccccc3OC)c2)N2CCCC2)cc1 (stereo not given),48.9*,-3.1,-1.4,-15.0,-22.7
CCN(CC)c1ccc(CN(C(=O)c2cccs2)C2CCS(=O)(=O)C2)cc1 (stereo not given),30.1*,-4.6,0.1,9.1,-14.3
CC1CCC(C(C)C)C(OC(=O)COC(=O)c2ccc(=O)[nH]c2)C1 (stereo not given),6.2,0.6,1.7,15.7,-7.0
CCN(CC)S(=O)(=O)c1cccc(-c2nnc(SCC(=O)c3cc(C)n(C4CC4)c3C)o2)c1,-5.2,-0.1,0.9,2.8,11.0
Clc1ccc(OCCOCCN2CCCCC2)c(Br)c1,76.9*,1.5,0.9,-24.5,6.0
Cc1ccc(C(=O)COC(=O)C(CC(C)C)NC(=O)C2CCC(C)CC2)cc1 (stereo not given),·,·,-1.2,-0.2,·
CCOc1cc(/C=C2\COc3ccccc3C2=O)cc(Br)c1OCC(=O)N(C)C,44.5*,-1.1,10.6,-1.0,-5.4
COc1ccc(C(O)(CCC(C)C)C(CN2CCOCC2)c2ccc(Cl)cc2)cc1 (stereo not given),0.3,-1.4,0.3,41.0*,0.0
Cc1ccc(-n2nc(C)c(C(=O)NCCCN3CCN(c4ccccc4F)CC3)c2-n2cccc2)cc1,·,·,0.1,0.0,·
